Measured values: article PMC5540273 (PLoS ONE, 2017)

How the values were obtained:
Details in all cases: concentration: 1 μM, replicates: in singlicate; n = 1
[1] = tested on: MAST1
[2] = tested on: T1, MEK1
T1 construct: gene MAP2K1

[3] = tested on: T2, MEK2
T2 construct: gene MAP2K2

[4] = tested on: T3, MEK3
T3 construct: gene MAP2K3

[5] = tested on: T4, MEK4
T4 construct: gene MAP2K4

[6] = tested on: T5, MEK5
T5 construct: gene MAP2K5

[7] = tested on: T6, MEK6
T6 construct: gene MAP2K6

[8] = tested on: MELK
[9] = tested on: MERTK
[10] = tested on: MET
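Note: KINOMEscan kinase panel screen.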

| SMILES | %Inh [1] [%] | %Inh [2] [%] | %Inh [3] [%] | %Inh [4] [%] | %Inh [5] [%] | %Inh [6] [%] | %Inh [7] [%] | %Inh [8] [%] | %Inh [9] [%] | %Inh [10] [%] |
| --- | --- | --- | --- | --- | --- | --- | --- | --- | --- | --- |
| COc1ccc(CSc2nnc(-c3ccc4ncsc4c3)o2)cc1C(F)(F)F | 0 | 0 | 9 | 9 | 0 | 0 | 24 | 0 | 16 | 0 |
| CC(=O)c1c(C)c2cnc(Nc3ccc(N4CCNCC4)cn3)nc2n(C2CCCC2)c1=O | 0 | 0 | 0 | 0 | 0 | 1 | 0 | 5 | 0 | 0 |
| FC(F)(F)c1ccccc1-c1cc(-c2c[nH]nc2-c2ccccn2)ccn1 [GW679396] | 4 | 0 | 0 | 0 | 16 | 0 | 0 | 0 | 26 | 0 |
| Fc1ccc(-c2nc3n(c2-c2ccncc2)CCS3)cc1 [GI98581] | 0 | 0 | 0 | 0 | 12 | 14 | 0 | 5 | 12 | 0 |
| CCc1ccc(-c2ccc3c(c2)-c2n[nH]cc2S(=O)(=O)N3C)cc1 | 0 | 10 | 86 | 13 | 0 | 8 | 0 | 9 | 0 | 0 |
| Cc1ccc(NC(=O)c2ccc(Cl)cc2)cc1-c1ccc(C(=O)Nc2ccncc2)cc1 [GSK1398467] | 0 | 0 | 0 | 0 | 3 | 0 | 0 | 0 | 18 | 0 |
| CNC(=O)c1ccc(C)c(-n2c(C)cc(OCc3ccc(F)cc3F)c(Br)c2=O)c1 | 0 | 0 | 0 | 0 | 0 | 0 | 0 | 14 | 0 | 0 |
| COc1cccc(C2=C(Nc3cc(Cl)c(O)c(Cl)c3)C(=O)NC2=O)c1 [SB-390767] | 1 | 0 | 0 | 0 | 0 | 17 | 0 | 17 | 0 | 0 |
| Cc1c(Cn2c(C)c(C)n3c(=O)cc(N4CCOCC4)nc23)cccc1C(F)(F)F [GSK2328680] | 0 | 0 | 0 | 0 | 0 | 0 | 0 | 1 | 0 | 0 |
| Cc1nccc(-c2c(-c3ccc(F)cc3)ncn2CCCN2CCOCC2)n1.Cl [SB-282975] | 71 | 1 | 33 | 2 | 9 | 19 | 0 | 19 | 24 | 0 |
| COC(=O)C(NC(=O)NC1CCN(c2ccnc(Nc3ccc(F)cc3)n2)C1)c1ccccc1 (stereo not shown) [GSK1379712] | 0 | 19 | 0 | 0 | 16 | 86 | 0 | 20 | 0 | 0 |
| COc1ccc(Nc2nccc(-c3ccc(NC(=O)c4cc5cc(F)ccc5[nH]4)cc3)n2)cc1 [GSK1229496] | 0 | 0 | 0 | 20 | 0 | 6 | 0 | 0 | 18 | 0 |
| COc1cccc(CNC(=O)NC2CCN(c3ccnc(Nc4ccc(F)cc4)n3)C2)c1 (stereo not shown) [GSK1379723] | 6 | 10 | 0 | 0 | 36 | 53 | 0 | 0 | 26 | 0 |
| COc1ccc(Nc2nccc(N3CCC(NC(=O)c4cc5ccccc5s4)C3)n2)cc1 (stereo not shown) [GSK1379738] | 0 | 0 | 0 | 0 | 23 | 10 | 0 | 0 | 0 | 0 |
| Cn1cnc2c(N)ncnc21 [SKF-97623] | 44 | 0 | 0 | 13 | 0 | 23 | 0 | 0 | 16 | 2 |
| c1ccc(-c2ccnc3[nH]ccc23)cc1 [SB-693578] | 44 | 49 | 29 | 10 | 28 | 45 | 0 | 0 | 15 | 0 |

| SMILES | %Inh [1] [%] | %Inh [2] [%] | %Inh [3] [%] | %Inh [4] [%] | %Inh [5] [%] | %Inh [6] [%] | %Inh [7] [%] | %Inh [8] [%] | %Inh [9] [%] | %Inh [10] [%] |
| --- | --- | --- | --- | --- | --- | --- | --- | --- | --- | --- |
| O=c1cc(N2CCOCC2)nc2n(Cc3ccccc3F)ccn12 [GSK2297428] | 0 | 0 | 0 | 0 | 0 | 0 | 0 | 0 | 42 | 0 |
| CNCc1ccc2nc(NC(=O)c3ccc(C(C)(C)C)cc3)cn2c1 | 50 | 32 | 27 | 8 | 30 | 34 | 11 | 0 | 5 | 6 |
| COc1ccc(Nc2nccc(N3CCC(NC(=O)C(C)c4ccc(Cl)cc4)C3)n2)cc1 (stereo not shown) [GSK1379735] | 0 | 0 | 0 | 0 | 20 | 13 | 0 | 7 | 33 | 0 |
| CC(C)c1ccc(O)cc1Nc1ccnc2ccc(C(F)(F)F)cc12 [GW482059] | 0 | 0 | 0 | 0 | 22 | 1 | 0 | 5 | 13 | 0 |
| Cc1cnc(N)c(/C=C/c2cncc(C(=O)NCCc3ccc(Cl)cc3Cl)c2)c1.Cl [GSK190937] | 5 | 0 | 0 | 0 | 34 | 41 | 0 | 2 | 29 | 0 |
| Cc1c(Cn2c3ccccc3n3c(=O)cc(N4CCOCC4)nc23)cccc1C(F)(F)F [GSK2306394] | 0 | 0 | 0 | 0 | 17 | 59 | 0 | 66 | 33 | 0 |
| O=C1NC(=O)C(c2ccc(Cl)cc2)=C1Nc1cccc(Cl)c1 [SB-317651] | 23 | 0 | 13 | 27 | 0 | 4 | 3 | 16 | 2 | 0 |
| COc1cc2ncnc(Nc3cccc(Br)c3)c2cc1OC.Cl [GI230329] | 20 | 0 | 0 | 0 | 20 | 86 | 0 | 0 | 45 | 0 |
| COc1ccc2cc(-c3nc(-c4ccccc4C(C)C)[nH]c3-c3ccncc3)ccc2c1 [SB-660566] | 2 | 0 | 0 | 0 | 65 | 11 | 45 | 26 | 33 | 0 |
| Cc1ccc(NC(=O)Nc2ccc(Cl)c(C(F)(F)F)c2)cc1-c1ccc(C(=O)Nc2ccncc2)cc1 [GSK1398470] | 0 | 0 | 0 | 0 | 24 | 29 | 0 | 13 | 0 | 13 |
| COC(=O)c1cccc(NC(=O)NC2CCN(c3ccnc(Nc4ccc(OC)cc4)n3)C2)c1 (stereo not shown) [GSK1379746] | 13 | 0 | 0 | 0 | 34 | 33 | 0 | 0 | 22 | 0 |
| CC[C@@H]1CO[C@H](C(=O)Nc2ccccc2)CN1c1cc(-c2ccc3c(N)n[nH]c3c2)nc(NC)n1 [GSK2376236] | 0 | 5 | 13 | 0 | 0 | 0 | 0 | 56 | 3 | 0 |
| CC(C)c1cc(-c2ccc3c(N)n[nH]c3c2)nc(N)n1 [GSK2250882] | 0 | 0 | 0 | 0 | 8 | 29 | 5 | 15 | 21 | 0 |
| CNc1cc(-c2ccc3c(N)n[nH]c3c2)nc(N)n1 [GSK2224810] | 18 | 2 | 0 | 0 | 18 | 37 | 14 | 48 | 31 | 0 |
| Cn1cncc1-c1cc2c(Nc3ccc(OCc4ccccc4)cc3)ncnc2cn1 [GW281179] | 0 | 11 | 5 | 0 | 24 | 99.2 | 0 | 0 | 0 | 0 |
